Screens deposited in PubChem by Broad Institute.
The list is not random: actives were taken first. Their share in the collection is about 6.8%.
T cruzi growth-1 = inhibitors of T. cruzi proliferation | T. cruzi beta-gal in NIH3T3, GalScreen luminescence, 90 h | hit rate 5.9% among 77,000 | inhibition, % at 8.34 µM;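 active means mean inhibition above about 93%, with at least 55% of replicates each passing it, limit read from the data, passing the limit was not always enough; inconclusive means only one of those two conditions holds; inactive means neither condition holds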
Pf Dd2 inh = blocks growth of Plasmodium falciparum Dd2 parasites; P. falciparum Dd2 growth, SYBR Green, 72 h; stronger effect = lower value; activity change, % at 10 µM; hit rate 2.3% among 94,000; AID 1159554; in the data active means activity change below about -80%; inconclusive means no clear call, values can overlap the other calls
C diff HTS = blocks growth of Clostridium difficile | AID 1259249 | growth activity, negative = inhibition, % at 16 µg/mL (by protocol) | Clostridium difficile clinical isolate growth, OD600, 24 h; stronger effect = lower value | hit rate 0.25% among 86,000;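 active means mean growth activity at or below -80% and every replicate also at or below -80%; inconclusive means mean at or below -80% but some replicate above -80%; inactive means mean growth activity above -80%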;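 further: 0% = DMSO wells and -100% = levofloxacin 16 µg/mL wells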
T cruzi growth-2 = Trypanosoma cruzi proliferation inhibition; shares compounds with T cruzi growth-1; inhibition, % at 8.35 µM; T. cruzi beta-gal in NIH3T3, GalScreen luminescence, 90 h; AID 651739; hit rate 72% among 5,600;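 active means mean replicate inhibition above about 95% and at least 55% of replicates individually reaching it, limit read from the data; inconclusive means only one of the two criteria is met; inactive means neither criterion is met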
T cruzi growth-3 = blocks T. cruzi growth in NIH3T3 host cells | T. cruzi beta-gal in NIH3T3, GalScreen luminescence, 90 h | inhibition, % at 2.09 µM | shares compounds with T cruzi growth-1 | hit rate 21% among 5,600 | AID 651740;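 active means mean inhibition above about 95%, with at least 55% of replicates also reaching it, limit read from the data; inconclusive means meets just one of the two conditions; inactive means meets neither condition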;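 further: plate controls were neutral control median for no effect and positive control median for full effect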
3T3 cytotox = kills mouse NIH/3T3 fibroblasts | shares compounds with T cruzi growth-1 | NIH/3T3 viability, CellTiter-Glo ATP luminescence, 90 h | cytotoxicity (signal decrease), % at 8.35 µM | hit rate 14% among 5,600 | AID 651742;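 active means mean signal decrease across replicates above about 35% based on untreated-well scatter, with enough replicates individually passing, limit read from the data; inconclusive means no rule stated though some were filed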;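 further: 0% = median of neutral control wells and 100% = median of positive control wells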
3T3 cytotox 2 = cytotoxicity in mouse NIH/3T3 fibroblasts. shares compounds with T cruzi growth-1. NIH/3T3 viability, CellTiter-Glo ATP luminescence, 90 h. inhibition, % at 24.9 µM. hit rate 56% among 5,600;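 active means mean loss of cell viability signal at or above a set limit, and enough replicates individually reaching it; inconclusive means meets only the mean limit or only the replicate share; inactive means meets neither condition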;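 further: 0% = median of neutral control wells and 100% = median of positive control wells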
* hit, by the source's call; ? = inconclusive; · = not tested or not shown.

SMILES	T cruzi growth-1	Pf Dd2 inh	C diff HTS	others
C/C=C/c1cnc2c(c1)C(=O)N([C@@H](C)CO)C[C@H](C)[C@@H](CN(C)S(=O)(=O)c1ccccc1F)O2	·	-62	-3
COc1ccccc1C#Cc1ccc([C@@H]2[C@@H](C#N)N(C(=O)C3CC3)[C@H]2CO)cc1	99*	-33	-14	T cruzi growth-2=108*;T cruzi growth-3=86;3T3 cytotox=-9;3T3 cytotox 2=34*
O=S(=O)(c1ccccc1)N1CCCCN2[C@H](C1)[C@H](c1ccc(-c3ccccc3F)cc1)[C@@H]2CO	86	7	22
O=C(C[C@H]1C[C@H]2c3cc(NC(=O)Nc4ccccc4)ccc3O[C@H]2[C@H](CO)O1)NCCN1CCCCC1	-60	18	-5
COc1ccc(S(=O)(=O)Nc2ccc3c(c2)C(=O)N([C@H](C)CO)C[C@@H](C)[C@@H](CN(C)C(=O)C2CCCCC2)OCCCC[C@@H](C)O3)cc1	78	-76	-1
COc1ccc(C#Cc2ccc3c(c2)[C@H]2[C@H](CCN2C(=O)CC2CC2)[C@H](CO)N3)cc1	?	-22	-8	T cruzi growth-2=98*;T cruzi growth-3=52;3T3 cytotox=6;3T3 cytotox 2=21
CCNC(=O)[C@@H]1[C@@H](CO)[C@@H]2Cn3c(ccc(-c4cccc(F)c4)c3=O)[C@H]1N2C(C)=O	60	·	1
COc1ccc(S(=O)(=O)Nc2cccc3c2O[C@@H](CN(C)Cc2ccc(C(=O)O)cc2)[C@@H](C)CN([C@@H](C)CO)C3=O)cc1	21	29	·
CCC(=O)N1C[C@H](C)[C@H](OC)CN(C)C(=O)c2ccc(NC(=O)c3ccccc3)cc2OC[C@H]1C	53	-41	·
CCCC(=O)N1CCC2(CC1)CN(C(=O)C1CCOCC1)[C@@H](CO)c1[nH]c3cc(OC)ccc3c12	·	-9	-5
O=C(C[C@H]1CC[C@@H]2[C@H](COC[C@H](O)CN2S(=O)(=O)c2cccc(F)c2)O1)NCc1ccncn1	-6	19	6
CC(C)NC(=O)N(C)C[C@H]1Oc2ccc(N(C)C)cc2C(=O)N([C@H](C)CO)C[C@@H]1C	30	13	2
C[C@H]1CCCCO[C@H](CN(C)Cc2ccc3c(c2)OCO3)[C@@H](C)CN([C@@H](C)CO)C(=O)c2cc(NS(C)(=O)=O)ccc2O1	49	11	-1
CCCC(=O)Nc1ccc2c(c1)OC[C@@H](C)N(CCC(F)(F)F)C[C@@H](C)[C@H](OC)CN(C)C2=O	·	-23	-4
C[C@H](NC(=O)C[C@@H]1C[C@H]2c3cc(NC(=O)NC4CCCCC4)ccc3O[C@H]2[C@@H](CO)O1)c1ccccc1	16	2	·
C[C@H]1CN([C@@H](C)CO)C(=O)c2cccc(NC(=O)CCCCCC(=O)Nc3ccccc3N)c2O[C@@H]1CN(C)Cc1ccc2c(c1)OCO2	127*	-92*	·	T cruzi growth-2=107*;T cruzi growth-3=108*;3T3 cytotox=-1;3T3 cytotox 2=25*
O=C1CCCn2cc(nn2)COC[C@H](Cc2ccccc2)N1	·	·	6
CC(C)NC(=O)N1[C@@H](CO)[C@@H]2c3ccccc3N(C(=O)Nc3cccc(Cl)c3)C[C@@H]21	40	10	2
C[C@@H]1CN([C@@H](C)CO)C(=O)c2cc(N(C)C)ccc2O[C@@H](C)CCCCO[C@H]1CN(C)Cc1ccccc1	99*	-17	2	T cruzi growth-2=100*;T cruzi growth-3=71;3T3 cytotox=14;3T3 cytotox 2=0
C[C@H](CO)N1C[C@H](C)[C@@H](CN(C)C(=O)c2cc(Cl)cc(Cl)c2)OCc2ccccc2-c2c(n(C)c3ccccc23)C1=O	·	-37	3
COCC(=O)N1CC[C@H]2[C@H](CO)Nc3ccc(-c4ccc(C#N)cc4)cc3[C@H]21	74	-22	-3
C[C@@H](NC(=O)C[C@H]1CC[C@H]2[C@@H](COC[C@H](O)CN2C(=O)Nc2cccc(Cl)c2)O1)c1ccccc1	110*	-42	18	T cruzi growth-2=105*;T cruzi growth-3=-1;3T3 cytotox=10;3T3 cytotox 2=46*
